Holding throughout (format): functional
Test [1] has as its system Plasmodium falciparum. Nature of the test: GSK_TCMDC: Inhibition of Plasmodium falciparum 3D7 in whole red blood cells, using parasite LDH activity as an index of growth. Test compounds present at 2uM.
Test [2] has as its system Plasmodium falciparum. Kind of test: GSK_TCMDC: Inhibition of Plasmodium falciparum Dd2 in whole red blood cells, using parasite LDH activity as an index of growth. Test compounds present at 2uM.
Test [3] concerns HepG2. Kind of test: GSK_TCMDC: Percent inhibition of human HepG2 cell line. Test compounds present at 10uM.

Usually Inhibition stands for the change of the read-out against control, counted positive when it falls. The low end stands for little suppression, the high end for strong suppression.

As to `Nc1cc(/C=C/c2ccc([N+](=O)[O-])o2)nc2ccccc12`, the results for the Inhibition in test [1], in test [2] and in test [3] were 93%, 81% and 100%, respectively.
For `Fc1cc(Cl)ccc1Nc1ccnc2cc(-c3scnc3CNCCN3CCOCC3)ccc12`, the results for the Inhibition in test [1], in test [2] and in test [3] were 99%, 84% and 0%, respectively.
Take `O=C(O)C(F)(F)F.OCC1CCN(Cc2cccc(-c3cccc(-c4nc5cc(C(F)(F)F)ccc5[nH]4)c3)c2)CC1`: the Inhibition is on record as 100% in test [1], 100% in test [2] and 24% in test [3].
Consider `O=C(Nc1ccc(OC2CCN(Cc3ccsc3)C2)c(Cl)c1)c1ccco1.O=C(O)C(F)(F)F` (stereo not given), for which the Inhibition in test [1] is listed as 93%; in test [2], 96%; in test [3], 0%.
For `COc1ccc2nc(N=C3NC4(c5ccccc5)NC(=Nc5nc6ccc(OC)cc6[nH]5)NC4(c4ccccc4)N3)[nH]c2c1.O=C(O)C(F)(F)F` (stereo not given), the values for the Inhibition in test [1], in test [2] and in test [3] were 100%, 85% and 0%, respectively.
With `COc1cccc(C2CCN(CCN3CCC(NC(=O)c4ccc(-c5ccc(C#N)cc5)cc4)CC3)CC2)c1`, the Inhibition is reported as 98% in test [1], 47% in test [2] and 28% in test [3].
With `CC(O)C1CCCCN1C(=O)c1cccc(-c2cccc(-c3nc4cc(F)ccc4[nH]3)c2)c1` (stereo not given), the values for the Inhibition in test [1], in test [2] and in test [3] were 100%, 99% and 42%, respectively.
For `CCCCCCn1c(Sc2ccc(C#N)c([N+](=O)[O-])c2)nnc1-c1ccc(Cl)cc1`, in that order: 93%, 48% and 23%.
In the same order, the values of `COCCNCc1ccc(-c2ccc3c(Nc4ccc(F)cc4Cl)ccnc3c2)o1` are 100%, 100% and 22%.
Take `OC(CNCc1ccccc1Oc1ccccc1)c1cc(Br)cs1` (stereo not given): the Inhibition in test [1] was 94%; in test [2] it was 79%; in test [3] it was 0%.
